Rab9 prom act – activators of Rab9 promoter; Huh7 Rab9 promoter-luciferase reporter, luminescence, 24 h; Potency, µM (titrated, usually from 9.22 µM), for the others: top-dose activation, negative = inhibition, actives largely listed as activators; actives 2.8% (n = 320,000); AID 485297; also: % of control where 0% means no effect; nearly all actives have a fitted effect of over 60% in size
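Cells were plated at 1500 per well in reduced-serum medium with 10% FBS and left 2 h. Compound in DMSO was then added for 24 h at 37 °C. Reporter signal was read by luminescence after 10 min with luciferase detection reagent.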
NPC1 prom act – activators of NPC1 promoter; actives 2.4% (n = 320,000); Huh7 NPC1 promoter luciferase reporter, 24 h; Potency, µM (doses to about 9.22 µM), inactives show at the highest dose activation, most hits filed as activators; also: % of control where 0% means no effect; nearly all actives have a fitted effect of over 60% in size
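Luciferase expression driven by the NPC1 promoter was measured in stably transfected Huh7 cells after a 24 h compound incubation, using a luciferase reagent and a luminescence read.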
ELG1 genotoxic – genotoxicity induction in ELG1-luciferase HEK293T cells | HEK293T ELG1-luciferase reporter, luminescence, 16 h | actives 1.3% (n = 330,000) | AID 504466 | Potency, µM (series often up to 46 µM), without a hit: top-dose activity change, positive = activation, usual class: activators; also: % of control where 0% means no effect; nearly all actives have a fitted effect of over 60% in size
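Luminescence read-out: rising ELG1-luciferase signal, reflecting elevated ELG1 protein under genetic stress, flags genotoxic compounds. Cells were treated for 16 hr at 37 °C before ONE-Glo detection.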
SMN2 splice enh – increases expression of the SMN2 splice variant | HEK293 SMN2-luciferase splicing reporter, luminescence, 30-36 h | Potency, µM (top dose mostly 46.1 µM), for the others: top-dose activity change, positive = activation, hits mostly activators | actives 2.8% (n = 210,000); also: % of control where 0% means no effect; nearly all actives have a fitted effect of over 55% in size
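HEK293 cells carry an SMN2 minigene-luciferase reporter in which exon 7 inclusion puts luciferase in frame. Cells were seeded at 2000 cells/well, attached for 10-12 hours, then exposed to compounds for 30-36 hours at 37C before ONE-Glo luminescence.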
FLuc counter – inhibits or activates purified firefly luciferase, miR-21 counter-screen | AID 588342 | actives 6.9% (n = 360,000) | purified FLuc, Km substrates, luminescence inhibition | Potency, µM (series often up to 57.5 µM), for inactives: top-dose activity change, negative = inhibition, actives largely listed as inhibitors;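 also: plate controls were vehicle for no effect and reference inhibitor for full effect; nearly all actives have a fitted effect of over 55% in size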
Target sequence (P08659 whole entry, looked up): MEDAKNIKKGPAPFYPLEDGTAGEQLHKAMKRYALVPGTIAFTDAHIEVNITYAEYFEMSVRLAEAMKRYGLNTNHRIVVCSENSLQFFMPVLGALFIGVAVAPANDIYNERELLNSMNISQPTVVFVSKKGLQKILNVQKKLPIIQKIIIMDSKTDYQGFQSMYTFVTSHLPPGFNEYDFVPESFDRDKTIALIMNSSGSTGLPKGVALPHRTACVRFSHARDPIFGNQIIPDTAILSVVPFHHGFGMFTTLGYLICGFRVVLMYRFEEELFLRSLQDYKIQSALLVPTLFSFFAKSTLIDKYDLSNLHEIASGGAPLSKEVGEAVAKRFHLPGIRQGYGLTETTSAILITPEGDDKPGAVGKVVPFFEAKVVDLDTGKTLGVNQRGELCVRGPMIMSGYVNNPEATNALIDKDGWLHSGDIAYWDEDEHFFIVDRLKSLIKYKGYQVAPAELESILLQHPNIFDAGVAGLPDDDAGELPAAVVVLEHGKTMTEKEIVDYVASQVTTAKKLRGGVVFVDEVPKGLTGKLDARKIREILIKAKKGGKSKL
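Purified P. pyralis luciferase (10nM final) with 10uM D-luciferin and 10uM ATP (Km levels) in 50mM Tris acetate pH 7.5, 10mM Mg acetate, 0.01% Tween-20, 0.05% BSA; qHTS 6-point titration, ~60 µM downward; luminescence read.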
Luc counter – counter-screen: inhibitors of Kinase-Glo firefly luciferase | Kinase-Glo luciferase, ATP luminescence, 8 min | Q27757 | AID 1379 | actives 0.28% (n = 200,000) | Potency, µM (highest dose often 38.3 µM), inactives show at the top dose activity change, negative = inhibition, most hits filed as inhibitors; also: % is scaled to controls: 0 for no effect and ±100 for the full control effect; nearly all actives have a fitted effect of over 60% in size
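Kinase-Glo luciferase light output from ATP and luciferin was measured with 10 uM ATP, within the enzyme's linear range. Buffer: 50 mM imidazole pH 7.2, 50 mM KCl, 7 mM MgCl2, 0.01% Tween 20, 0.05% BSA; luminescence read after 8 min at ambient temperature.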
* marks the source's active call; other numbers are inactive results; ? = inconclusive; / = not tested or not shown; [ ] = remark or other dose. In the library only some 7.5% were active in any assay of this set; here they are far more common. Calls follow the shape of the dose curve; as a rule, active = well fitted curve in the direction sought with a large enough effect; inconclusive = small, poorly fitted or top-dose-only effect, or another doubt; inactive = no such curve, though single readings can be large; an effect the other way counts as inactive or inconclusive. Potency is read from the fitted curve at half-maximal effect.

SMILES	Rab9 prom act	NPC1 prom act	ELG1 genotoxic	SMN2 splice enh	FLuc counter	Luc counter
CCC(C)(C)c1ccc2c(c1)C(=O)c1ccccc1C2=O	2.8µM*	1.6µM*	?	?	1.7µM*	-12%
COC(=O)c1cc2sc(Cl)cc2n1CC(=O)Nc1cc(C)cc(C)c1	/	/	/	-2%	-8%	/
CCOC(=O)C1CCCN(C(=O)c2cc(Nc3ccc(OC)cc3OC)nc3ccccc23)C1 (stereo not given)	10%	10%	-8%	-3%	9.5µM*	0%
Cc1c(N=C/C=C/c2ccccc2)cnn1C	2%	1%	2%	-10%	6.7µM*	0%
Cc1cc(NC(=O)c2ccc3nc(C)sc3c2)no1	1.8µM*	0.89µM*	9.2µM*	4µM*	?	-2%
CCC(=O)NC(=S)Nc1ccc(NC(=O)CC)cc1	0%	-3%	0%	12%	-7%	-1%
Nc1nc(-c2cccc(F)c2)cs1	-1%	-1%	2%	/	-9%	-6%
O=C(O)c1cc(/C=C/c2ccc(N3CCOCC3)cc2)nc2ccccc12	?	?	13%	?	0.48µM*	11µM*
COc1ccc(C(=O)NC(=S)Nc2ccccc2F)cc1	1.4µM*	1.8µM*	?	13µM*	2.7µM*	2%
Cc1ccccc1C(=O)Nc1ccc(N(C)C)c2ccccc12	13%	14%	-6%	/	?	/
COc1ccc2c(Sc3ccccc3)c(C(=O)NCCc3ccc(Cl)cc3)[nH]c2c1	/	/	/	/	5.4µM*	/
O=C(/C=C/c1ccccc1)OCC(=O)c1c[nH]c2ccccc12	/	/	-2%	/	/	/
O=C(Nc1cccnc1)c1ccc2c(c1)C(=O)N(CC1CCCO1)C2=O (stereo not given)	-1%	-4%	0%	-3%	3%	-1%
Cc1ccc(NC(=O)c2onc(C)c2Cl)cc1	?	15%	16µM*	14µM*	13µM*	-5%
CCOc1ccc(S(=O)(=O)n2nnc3ccccc32)cc1C	-2%	-1%	3%	-11%	2%	-6%
Fc1ccc(C2=CSC3=NCCN23)cc1	-2%	0%	1%	-1%	-13%	1%
O=C(N/N=C/C(Cl)=C/c1ccccc1)c1ccccc1F	?	?	?	/	12µM*	/
CC(C)Nc1ncnc2c1cnn2-c1ccc(Cl)cc1	0.32µM*	0.28µM*	0.37µM*	1.3µM*	0.54µM*	-3%
CC(C)c1ccc(OCc2ccc(C(=O)N(C)C)o2)cc1	1.6µM*	2.8µM*	10µM*	/	24µM*	/
O=C(O)CCCC/C=C\C[C@@H](O)/C=C/C=C/C=C\[C@@H](O)CCCC(=O)O	/	/	/	6%	/	-1%
CC(C)(O)C#Cc1ccc(C(=O)NC2CCCCC2)s1	?	29%	?	?	?	1%
COc1cc2cc(CNc3ccccc3)c(=O)n(CC(=O)Nc3ccccc3)c2cc1OC	/	/	/	/	-6%	/
Cc1ccccc1-c1nnc(-c2ccccc2C)o1	?	?	?	22µM*	6.7µM*	-5%
Cc1cccc(C(=O)N/N=C/c2ccc[nH]2)c1	0%	5%	13%	9%	?	-4%
Cc1ccc(NC(=O)C(C)[n+]2ccccc2)cc1[N+](=O)[O-] (stereo not given)	-4%	-1%	1%	28µM*	3%	-1%
SMILES	Rab9 prom act	NPC1 prom act	ELG1 genotoxic	SMN2 splice enh	FLuc counter	Luc counter
C=CCn1cccc(/C=C/C(=O)c2ccc(C(C)(C)C)cc2)c1=S	-8%	-1%	-19%	-104%	13µM*	-2%
O=C(CN1CCCN(Cc2ccccc2Cl)S1(=O)=O)Nc1ccc2c(c1)OCCO2	/	/	/	/	-17%	/
COc1ccc(Cn2cccc(NC(=O)Nc3cccc(C#N)c3)c2=O)cc1	-15%	-3%	-10%	-35%	2%	0%
O=C(COC(=O)C1CCC1)NCc1ccc(Cl)cc1Cl	2%	0%	12%	/	17µM*	/
Cc1cnc(C(=O)OCC(=O)c2cc(C)n(C)c2C)cn1	4%	-2%	2%	5%	-15%	0%
CNC(=O)C(=O)N/N=C/c1ccc(Br)cc1	12%	7%	7%	-2%	?	-1%
Cc1cccc(C(=O)NCC(=O)OCC(=O)N2CCc3ccccc32)c1	1%	-4%	0%	-1%	-20%	-1%
CCOC(=O)N1CCC(NC(=O)c2ccc3c(c2)N(Cc2cc(C)ccc2C)C(=O)c2ccccc2S3=O)CC1 (stereo not given)	/	/	/	-19%	-1%	/
OCC1O[C@H](O[C@H]2C(O)C(O)C(O)O[C@@H]2CO)C(O)C(O)C1O (stereo not given in full)	/	/	/	-2%	/	0%
CCCc1ccc(-c2cc(C(=O)NCCc3ccc(S(N)(=O)=O)cc3)c3ccccc3n2)cc1	2.8µM*	?	1%	?	0.67µM*	-12%
CCc1cc(=O)n2c([nH]c3ccccc32)c1C#N	-6%	-1%	15%	-62%	19µM*	5%
CCCc1c(C(=O)N/N=C/C(C)=C/c2ccccc2)nnn1-c1nonc1N	14%	13%	7%	/	2.4µM*	/
Cc1csc(N/N=C/c2ccccn2)n1	0.45µM*	4%	12µM*	3.5µM*	2.1µM*	?
CCOC(=O)C1CCN(C(=O)c2cc3c(ccc4ccccc43)o2)CC1	0.45µM*	2.5µM*	9.2µM*	/	12µM*	/
Nc1nc2ccc(N3CCOCC3)cc2s1	2.8µM*	?	8.2µM*	16µM*	11µM*	-1%
Cc1ccc2c(c1)Cc1c(nc(-c3ccc(Cl)cc3)nc1SCC(=O)N1CCCCC1)O2	/	/	/	5%	-4%	/
Cc1ccc(COc2ccc(Br)cc2/C=N/O)cc1	?	?	?	10%	13µM*	-4%
COc1cccc(/C=N/NC(=O)c2ccoc2C)c1O	-1%	8%	21µM*	/	8.5µM*	/
COc1ccc2nc(NC(=O)CCn3cccc3)sc2c1	-8%	?	0%	-10%	-7%	-9%
COc1ccc(Oc2ncc3nc(-c4ccc(Cl)cc4)c(=O)n(C)c3n2)cc1	/	/	/	2%	/	-1%
O=c1c(-c2cc(F)cc(F)c2)nc2cnc(N3CCOCC3)nc2n1C1CC1	/	/	/	-17%	/	-3%
Cc1ccc(CSc2nc3cccnc3n2Cc2ccc(C(=O)NCCc3cccs3)cc2)cc1	/	/	/	/	0.43µM*	/
CC(=O)Nc1ccc(S(=O)(=O)Nc2ccc(-c3cn4c(C)csc4n3)cc2)cc1	/	/	/	/	17µM*	/
CCOc1ccccc1C(=O)NCc1ccc2c(c1)CCN2C(C)=O	/	/	/	/	1%	/
CCOc1ccc(N(CC)S(=O)(=O)c2cc(Br)cc3c2N(C(C)=O)C(C)C3)cc1 (stereo not given)	/	/	/	-64%	-14%	/
